NS1 function inh: blocks influenza NS1 protein function; 270,000 tested, 0.4% active; Potency, µM (titrated, usually from 46.1 µM), for inactives: at the top dose activity, positive = more growth; calls by dose curve; also: actives are rising curves; nearly all actives have a fitted effect of over 50% in size
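Compounds were scored for reversing the slow growth caused by influenza A NS1 in S. cerevisiae, measured by optical density at 600 nm. Assay medium contained 2% galactose at pH 6.0; NS1-free yeast of the same strain were the positive control.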
Pf growth 48h: inhibits P. falciparum growth in the first generation, 48 h; 310,000 tested, 5.9% active; AID 504832; P. falciparum luciferase growth in erythrocytes, 48 h; Potency, µM (series often up to 28.7 µM), inactives show at the highest dose activity change, negative = inhibition, most hits filed as inhibitors; also: % is scaled to controls: 0 for no effect and ±100 for the full control effect
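Luciferase-expressing P. falciparum in infected erythrocytes (2% hematocrit, 0.1% parasitemia final) in RPMI 1640/0.5% Albumax were exposed to compound for 48 hours at 37 C, 5% CO2; growth read as luminescence.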
SARS PLP yeast: SARS-CoV PLP inhibition in yeast; S. cerevisiae expressing SARS-CoV PLpro, growth rescue; Potency, µM (top dose mostly 32.9 µM), without a hit: top-dose activity, positive = growth rescue, usual class: activators; 330,000 tested, 0.19% active; AID 485353; calls by dose curve; also: 0% is about no effect; nearly all actives have a fitted effect of over 55% in size
Pf growth 96h: P. falciparum growth inhibition at 96 hour, primary screen for plastid delayed-death inhibitors | P. falciparum luciferase reporter growth, 96 h | Potency, µM (doses to about 28.7 µM), for the others: at the highest dose activity change, negative = inhibition, hits mostly inhibitors | 320,000 tested, 6.9% active | AID 504834; also: % is scaled to controls: 0 for no effect and ±100 for the full control effect
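Readout is luminescence from an integrated firefly luciferase in P. falciparum. Red cells, 2% hematocrit and 0.05% parasitemia final, were cultured with compound through two parasite generations (96 hours) at 37 C, 5% CO2.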
Numbers without * were called inactive; ? = inconclusive; / = no result given. Most compounds without a hit are left out; they make up all but 10% or so of the library. Unless noted, calls follow the shape of the dose curve; as a rule, active = well fitted inhibition curve with a large enough effect; inconclusive = small, poorly fitted or top-dose-only effect, or another doubt; inactive = no such curve, though single readings can be large or run the other way. Potency is read from the fitted curve at half-maximal effect.

SMILES | NS1 function inh | Pf growth 48h | SARS PLP yeast | Pf growth 96h
Cc1cc(NS(=O)(=O)c2ccc(Nc3nc(-c4sc(NC(=O)c5ccccc5)nc4C)cs3)cc2)no1 | 8.8% | 11.9% | 21.9% | /
Cc1cc2nnn(-c3nnc(-c4ccccc4)c4ccccc34)c2cc1C | 13.5% | ? | 1.6% | 8.28µM*
O=C(NCc1ccco1)C1CCCN(S(=O)(=O)c2ccc(Br)cc2)C1 (configuration not stated) | 0.0% | -15.5% | 0.5% | 14.7µM*
O=C(O)/C=C/C(=O)Nc1ccc(Oc2ncnc3cc(Cl)ccc23)nc1 | 0.2% | 40.0% | -7.5% | 46.0%
Cc1ccc(OCC(=O)Nc2ccc(F)cc2)cc1 | -3.3% | 67.6% | -3.0% | /
CCOC(=O)Nc1ccc2c(c1)N(C(=O)CCN(C)C)c1ccccc1S2 | -34.6% | -9.8% | -4.3% | -5.5%
CCC(C)(C)n1nnnc1C(c1ccncc1)N1CCN(c2cccc(OC)c2)CC1 (configuration not stated) | 4.0% | 0.0% | 0.6% | 2.62µM*
COc1ccccc1/C=C/CN1CCC(Oc2cc(C(=O)NC3CC3)ccc2OC)CC1 | 2.9% | 9.28µM* | 2.6% | 44.7%
CCOc1cc(C(=O)NC)cc(Br)c1OC | -4.5% | 11.0% | -0.8% | -24.5%
Cc1ccccc1[C@]1(C)ON(c2ccccc2C(F)(F)F)C1=O | / | 1.85µM* | 2.1% | 1.31µM*
CCOc1cccc(-c2nnc3n2N=C(c2cc(OC)ccc2OC)CS3)c1 | 9.4% | 11.7µM* | -79.6% | 11.7µM*
O=C(Nc1cccc(-c2csc(Nc3cccc(C(F)(F)F)c3)n2)c1)c1ccccc1 | 23.7% | 11.7µM* | -9.9% | ?
COC(=O)c1c(NC(=O)C2COc3ccccc3O2)sc2c1CCN(Cc1ccccc1)C2 (configuration not stated) | -1.6% | 5.22µM* | -35.0% | ?
Cc1ccc(OCCNC(=O)CCNS(=O)(=O)c2ccc3ccccc3c2)cc1 | / | ? | -0.2% | -4.3%
CC(C)(C)NC(=O)C1N(c2cccnc2)C(=O)C2C(C(=O)Nc3ccccc3)C3(C)C=CC21O3 (configuration not stated) | -6.7% | 3.7% | 3.7% | ?
Cc1ccc(C)c(NC(=O)c2ccc3c(c2)N(Cc2ccc(F)cc2)C(=O)CS3=O)c1 (configuration not stated) | ? | 3.29µM* | -23.0% | -11.5%
O=c1c2ccccc2[nH]c(=S)n1CCCN1CCN(C2CCCCC2)CC1 | 2.3% | 13.1µM* | 0.3% | /
O=C(O)c1ccc(CSc2nc3ccccc3c(=O)n2-c2ccccc2)cc1 | 5.1% | 0.0% | 8.5% | ?
COc1ccc(OC)c(/C=N/NC(=O)CSc2cc(C)nc3c(OC)cccc23)c1 | -0.2% | -9.9% | 0.5% | 8.28µM*
CCCN1CCC(NC(=O)Nc2ccc(Br)cc2)CC1 | -2.6% | ? | -3.6% | 10.4%
CC1CC(C)CN(CCCNC(=O)c2ccc3c(c2)N(Cc2ccccc2)C(=O)c2ccccc2S3=O)C1 (configuration not stated) | 3.7% | ? | 7.1% | 52.9%
CCCc1[nH]nc2c1C(c1ccc(OCCN3CCOCC3)c(OC)c1)C(C#N)=C(N)O2 (configuration not stated) | -2.5% | 27.9% | -11.5% | -6.2%
COc1ccccc1CNC(=O)/C=C/c1ccc(S(=O)(=O)N2CCOCC2)cc1 | / | ? | 0.4% | 4.65µM*
COc1cc(C(=O)NCCSc2ccccc2)cc(OC)c1OC | -22.1% | -8.5% | -0.2% | 10.4µM*
CSc1nc2c(c(=O)n1-c1ccc(F)cc1)SCC2 | -0.9% | -21.6% | -7.1% | 0.0%
SMILES | NS1 function inh | Pf growth 48h | SARS PLP yeast | Pf growth 96h
NS(=O)(=O)c1ccc(NC(=O)COC(=O)C2CC2)cc1 | / | / | 1.1% | /
CC(C)Oc1ccccc1/C=N/NC(=O)C1CCCC1 | -1.1% | -3.0% | 15.7% | 2.62µM*
O=C(CSc1ccc2nnc(CCNC(=O)c3ccccc3)n2n1)Nc1ccc(F)cc1F | 2.0% | 1.1% | -3.3% | ?
Cc1[nH]c2c(C)cccc2c(=O)c1CN1CCCCCC1 | 2.6% | -16.9% | -1.0% | ?
CSc1ccc(CNC(=O)C2Cc3cc(S(=O)(=O)N4CCCCC4)ccc3N2C(C)=O)cc1 (configuration not stated) | -21.5% | -22.0% | / | 14.7µM*
CCC(=O)c1cn(CC(=O)Nc2ccc(OC)cc2)c2ccccc12 | 8.1% | 25.6% | 0.7% | 2.8%
O=C(Nc1ccccc1SCC1CSc2nc3ccccc3c(=O)n21)c1ccccc1 (configuration not stated) | -5.1% | ? | -3.9% | ?
COc1ccccc1CNC(=O)C(NC(=O)c1ccc(C)cc1)C(C)C (configuration not stated) | / | 2.9% | -1.9% | ?
CC(=O)Nc1ccc(NC(=O)C2CCN(C(=O)NC3CCCCC3)CC2)cc1 | 1.4% | -3.2% | 0.6% | 5.22µM*
COc1ccc(-n2cc(C(=O)c3cc(Cl)ccc3O)cc(C#N)c2=O)cc1 | / | ? | -4.1% | 7.38µM*
Cc1cccc(NC(=O)CSc2nnc(CNC(=O)c3ccc(S(=O)(=O)N(C)C)cc3)n2-c2ccc(F)cc2)c1 | -15.2% | -13.6% | -5.7% | ?
O=C(CNC(=S)N(Cc1ccccc1)Cc1cccnc1)NCc1ccccc1 | / | -17.9% | 2.1% | ?
CC(C)(C)OC(=O)CC1(C#N)c2ccccc2C(Br)=CN1C(=O)c1ccccc1 (configuration not stated) | / | 11.7µM* | 3.1% | 11.7µM*
O=C(COc1coc(CN2CCc3ccccc3C2)cc1=O)Nc1ccc([N+](=O)[O-])cc1 | / | ? | -7.3% | ?
Cc1ccc(Cl)cc1NC(=S)N1CCC(c2ccccc2)C1 (configuration not stated) | 6.9% | 11.7µM* | -2.2% | ?
CN(C)C/C=C(\c1ccc(Br)cc1)c1cccnc1 | -5.6% | 14.7µM* | / | ?
COc1ccc(/C=N/Nc2nc(NCc3ccco3)nc(Nc3ccc(OC)cc3)n2)cc1 | ? | 14.7µM* | -4.3% | ?
O=C(NCc1ccco1)C1CCN(S(=O)(=O)c2ccccc2C(F)(F)F)CC1 | / | 10.4µM* | 3.0% | ?
CCOC(=O)C1CNc2cc(S(=O)(=O)CC)ccc2O1 (configuration not stated) | / | 6.0% | -0.5% | ?
Cc1nccn1S(=O)(=O)c1ccc(Br)cc1Br | -7.2% | 1.85µM* | -8.5% | 13.1µM*
CCc1ccc(S(=O)(=O)/N=C2\C=C(Nc3ccc(C(=O)O)cc3)C(=O)c3ccccc32)cc1 | -2.5% | 2.33µM* | -2.3% | 3.7µM*
O=C(Nc1ccc(S(=O)(=O)NCC2CCCO2)cc1)c1ccccc1 (configuration not stated) | -1.3% | -2.9% | 0.2% | -14.0%
CCC(C)N(CCNC(=O)c1ccc2c(c1)NC(=O)c1ccccc1S2)C1CCCCC1 (configuration not stated) | 4.2% | 1.85µM* | 0.4% | ?
CCOC(=O)C1=c2s/c(=C\c3ccncc3)c(=O)n2C(N)=C(C(=O)OC)C1c1ccncc1 (configuration not stated) | / | -6.7% | 2.6% | 5.6%
O=C(/C=C/c1ccc(Cl)cc1)NC(=S)Nc1ccc(N2CCOCC2)c(Cl)c1 | 18.9% | 0.0% | 14.6% | 10.4µM*
CC(=O)Nc1ccc(C(=O)Nc2ccc(S(=O)(=O)N3CCOCC3)cc2)cc1 | 7.8% | ? | 2.7% | 8.28µM*

Bioassay records (PubChem BioAssay)
